Inconclusive results are not listed. Entries that show only a call come without a potency. Activity calls are given as the source filed them. Calls come from the whole dose curve; as a rule, active = well fitted inhibition curve with a large enough effect; inconclusive = small, poorly fitted or top-dose-only effect; inactive = no such curve, though single readings can be large or run the other way.

For this assay, the target named is Cytochrome P450 3A7 (Homo sapiens) (UniProt P24462). Kind of assay: Cytochrome P450 family 3 subfamily A member 7 (CYP3A7) small molecule antagonists: luciferase biochemical qHTS assay (AID 1963596). Note: nearly all actives have a fitted effect of over 40% in size. Particulars: P450-Glo CYP3A7 enzyme luminescence, 1 h; series mostly up to 57.4 µM. The text has this: National Center for Advancing Translational Sciences [NCATS] Assay Overview: Cytochrome P450 (CYP) enzymes are membrane-bound hemeproteins that play a key role in metabolism of drugs and xenobiotics. The CYP3A subfamily is the most abundant, representing 30% of the total adult hepatic CYP content, whereas CYP3A7 is found predominantly in human fetal liver and accounts up to 50% of the total fetal hepatic CYP content. Testing the effect of chemicals on CYP isozymes is useful to minimize the adverse drug reactions and toxicities in the drug development process. Chemicals were tested for their effect on CYP enzyme activities by using P450-Glo (TM) screening systems (Promega Corporation, Madison, WI). These systems provide a luminescent method containing proluciferin substrates and are converted to luciferin products by CYP isozymes. The luciferin products formed are detected with a luciferin detection reagent, and the amount of light produced is proportional to CYP activity. P450-Glo (TM) CYP3A7 screening system (Catalog. No. V8812) was used to detect the compounds that interfere with CYP3A7 activity. The positive control compound used for CYP3A7 assay is ketoconazole (Sigma-Aldrich, St. Louis, MO).
Chain of Cytochrome P450 3A7 (Homo sapiens) (P24462 whole entry, looked up): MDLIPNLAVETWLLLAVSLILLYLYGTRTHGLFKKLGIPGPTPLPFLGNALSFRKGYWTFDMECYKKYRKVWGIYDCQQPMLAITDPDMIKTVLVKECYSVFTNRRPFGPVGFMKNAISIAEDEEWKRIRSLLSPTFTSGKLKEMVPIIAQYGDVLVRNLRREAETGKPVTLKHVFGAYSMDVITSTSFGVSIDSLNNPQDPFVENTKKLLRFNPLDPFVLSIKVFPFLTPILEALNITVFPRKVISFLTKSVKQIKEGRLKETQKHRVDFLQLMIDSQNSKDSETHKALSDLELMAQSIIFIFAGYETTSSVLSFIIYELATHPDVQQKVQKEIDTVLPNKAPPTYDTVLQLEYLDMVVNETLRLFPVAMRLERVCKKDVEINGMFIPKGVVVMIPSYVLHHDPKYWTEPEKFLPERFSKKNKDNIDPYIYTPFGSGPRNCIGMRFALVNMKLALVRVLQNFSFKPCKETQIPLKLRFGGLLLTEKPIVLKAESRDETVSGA
Assay Protocol Summary: Two ul of enzyme-substrate mix was dispensed into medium binding white/solid 1536-well plates (Greiner Bio-One North America Inc., Monroe, NC) using a Flying Reagent Dispenser (FRD, Aurora Discovery, San Diego, CA). Compounds dissolved in DMSO, and positive control (ketoconazole) were transferred to the assay plates at 23 nl using a Pintool station (Wako, San Diego, CA). The assay plates were incubated at room temperature for 10 min. Then 2 ul of NADPH regeneration solution was added to each well of the assay plates using an FRD and incubated at room temperature for 1 h. The reaction was stopped by adding 4 ul of detection reagent using an FRD and after 20 min incubation at room temperature the luminescence signal was measured using a ViewLux plate reader (Perkin Elmer, Shelton, CT). Data were expressed as relative luminescence units.
In general terms: Quantitative high-throughput screening tests each substance at several concentrations.
As to `CC(=O)O[C@@H]1CC2C3CCc4cc(OC(=O)c5ccccc5)ccc4C3CCC2(C)[C@H]1OC(C)=O` (stereo not given in full), the Potency result is “inactive”.
Under `COc1nccnc1NS(=O)(=O)c1ccc(N)cc1` stands “inactive”; under `O=C(OOC(=O)c1ccccc1)c1ccccc1`, “inactive”; under `CC(C)CCCC(C)NCCC(C)C` (stereo not given), “inactive”.
For `CN(C)CC(=O)Nc1ccc2[nH]c(=O)c3ccccc3c2c1` the value was “inactive”.
`CN(C)CCN(Cc1cccs1)c1ccccn1`: the Potency result was “inactive”.
Regarding `O=c1[nH]c(=O)n([C@H]2C[C@H](O)[C@@H](CO)O2)cc1F`, the Potency entry is “inactive”.
Regarding `COc1c(N2CCNC(C)C2)c(F)cc2c(=O)c(C(=O)O)cn(C3CC3)c12` (stereo not given), the Potency entry was “inactive”.
Under `Nc1nc(N)c2nc(-c3ccccc3)c(N)nc2n1` stands “inactive”.
On to `CC(=O)Nc1cccc(O)c1`, for which the Potency result was “inactive”.
For `CCCc1c2oc(C(=O)O)cc(=O)c2cc2c(=O)cc(C(=O)O)n(CC)c12` the value was “inactive”; for `CC(C)CC(=O)Nc1n[nH]c2c1CN(C(=O)C1CCN(C)CC1)C2(C)C`, “inactive”; for `COc1ccc(CC2c3cc(OC)c(OC)cc3CC[N+]2(C)CCC(=O)OCCCCCOC(=O)CC[N+]2(C)CCc3cc(OC)c(OC)cc3C2Cc2ccc(OC)c(OC)c2)cc1OC` (stereo not given), “inactive”.
Under `CC(C)NC(=O)c1ccc(C#Cc2ccncc2)cn1` stands “inactive”; under `Nc1ccc(S(N)(=O)=O)cc1`, “inactive”; under `CC(=O)OCC(CCn1cnc2cnc(N)nc21)COC(C)=O`, “inactive”.
For `CCCCC(=O)O` the value was “inactive”.
With `CN1c2c(nc(N)[nH]c2=O)NCC1CNc1ccc(C(=O)NC(CCC(=O)O)C(=O)O)cc1` (stereo not given), the Potency result was “inactive”.
For `CC(=O)N[C@@H](CCC(=O)O)C(=O)O` the value was “inactive”; for `CC(C)=CCC/C(C)=C/CC/C(C)=C/CC/C=C(\C)CC/C=C(\C)CCC=C(C)C`, “inactive”; for `Cc1oc(=O)oc1CN1CCN(c2cc3c(cc2F)c(=O)c(C(=O)O)c2n3C(C)S2)CC1` (stereo not given), “inactive”.
For `CCc1nc(-c2cccc(C)c2)c(-c2ccnc(NC(=O)c3ccccc3)c2)s1` the value was “inactive”; for `CCCCCC/C=C\CCCCCCCc1cccc(O)c1C(=O)O`, “inactive”.
Under `C=CC(=O)Nc1cc(Nc2nccc(-c3c[nH]c4ccccc34)n2)c(OC)cc1N(C)CCN(C)C` stands “inactive”; under `CCN(CC)CC(=O)Nc1c(C)cccc1C`, “inactive”.
Regarding `CC[C@H](NC(C)C)[C@H](O)c1ccc(O)c2[nH]c(=O)ccc12`, the Potency result was “inactive”.
For `C[N+]1(C)[C@@H]2CC(OC(=O)[C@H](CO)c3ccccc3)C[C@H]1[C@@H]1O[C@@H]12` (stereo not given in full) the value was “inactive”; for `CO[C@@]1(NC(=O)Cc2cccs2)C(=O)N2C(C(=O)O)=C(COC(N)=O)CS[C@@H]21`, “inactive”; for `COc1cc(C(=O)NC(=S)Nc2cccc(NC(=O)c3ccccc3)c2)cc(OC)c1OC`, “inactive”.
Under `Cc1cccc(C)c1NC(=O)c1ccccc1C(=O)O` stands “inactive”.
For `CC(=O)O[C@@H]1C(=O)O[C@@H]2[C@H]1OC(=O)[C@@H]2OC(C)=O` the value was “inactive”; for `O=C(Nc1nc2ccccc2n1CCc1ccccc1)c1ccccc1`, “inactive”; for `Cc1onc(-c2ccccc2)c1C(=O)N[C@@H]1C(=O)N2[C@@H]1SC(C)(C)[C@@H]2C(=O)O`, “inactive”.
Take `COc1ccc(CCCN2CCC(COC(c3ccccc3)c3ccccc3)CC2)cc1`: the Potency result was “inactive”.
Regarding `N#Cc1ccc(C(=O)N2CCC3(CC2)N=C(N)c2c(F)ccc(F)c2N3)cn1`, the Potency entry is “inactive”.
Under `FC(F)(F)c1cc(C(F)(F)F)c2ccc3nc(-c4nnco4)cn3c2n1` stands “inactive”.
For the compound `Cc1ccnc(NS(=O)(=O)c2ccc(N)cc2)n1`, the Potency result was “inactive”.
For `Cc1nc2n(c(=O)c1CCN1CCC(c3noc4cc(F)ccc34)CC1)CCC[C@H]2O` the value was “inactive”; for `CN[C@@H]1[C@@H](O)[C@@H](O[C@@H]2[C@@H](O)[C@H](O[C@H]3O[C@H]([C@@H](C)NC)CC[C@H]3N)[C@@H](N)C[C@H]2N)OC[C@]1(C)O`, “inactive”.
Under `CN(C)CCc1c[nH]c2ccc(C[C@H]3COC(=O)N3)cc12` stands “inactive”.

(Values after PubChem BioAssay (NCATS).)
